The list is not random: actives were taken first. Their share in the collection is about 3.7%.
BoNT F protease – BoNT F light chain protease inhibition; Multiplex microsphere protease cleavage assay, flow cytometry; inhibition, % at 10 µM; 0.22% of 360,000 active; AID 588497; in the data active means inhibition above about 35%, passing the limit was not always enough; inconclusive means no clear call, values can overlap the other calls; further: plate controls were buffer without enzyme for full effect and enzyme alone for no effect
Anthrax LF inh2 – anthrax lethal factor protease inhibition. P15917. multiplex microsphere protease cleavage assay, LF. inhibition, % at 10 µM. 0.12% of 360,000 active. AID 588501; further: plate controls were buffer without enzyme for full effect and enzyme alone for no effect
Target sequence (P15917 whole entry, looked up): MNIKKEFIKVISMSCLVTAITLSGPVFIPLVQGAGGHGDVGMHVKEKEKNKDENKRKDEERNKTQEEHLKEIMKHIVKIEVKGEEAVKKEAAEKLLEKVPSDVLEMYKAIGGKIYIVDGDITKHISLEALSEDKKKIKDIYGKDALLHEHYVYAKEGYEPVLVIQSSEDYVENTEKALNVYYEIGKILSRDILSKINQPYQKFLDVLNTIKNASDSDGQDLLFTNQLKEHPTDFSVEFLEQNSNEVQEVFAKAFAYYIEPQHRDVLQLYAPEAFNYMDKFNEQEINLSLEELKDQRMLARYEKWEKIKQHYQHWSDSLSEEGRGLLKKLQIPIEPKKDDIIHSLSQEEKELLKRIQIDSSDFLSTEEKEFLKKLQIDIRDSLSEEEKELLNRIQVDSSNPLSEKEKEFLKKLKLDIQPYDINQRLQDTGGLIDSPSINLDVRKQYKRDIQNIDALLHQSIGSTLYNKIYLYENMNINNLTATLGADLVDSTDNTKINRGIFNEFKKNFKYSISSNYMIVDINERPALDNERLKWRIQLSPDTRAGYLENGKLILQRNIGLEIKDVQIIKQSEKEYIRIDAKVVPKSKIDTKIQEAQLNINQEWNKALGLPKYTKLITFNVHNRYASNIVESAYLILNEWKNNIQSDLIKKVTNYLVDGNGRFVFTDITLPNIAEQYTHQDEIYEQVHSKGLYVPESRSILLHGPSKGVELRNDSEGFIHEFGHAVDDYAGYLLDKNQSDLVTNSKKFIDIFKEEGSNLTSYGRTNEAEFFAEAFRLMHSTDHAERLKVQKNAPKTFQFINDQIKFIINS
MazF activator – increases E. coli MazEF RNase cleavage of RNA. P0AE70. FAM/BHQ RNA-DNA oligo cleavage fluorescence, 5 h. activation, % at 20 µM. 0.32% of 350,000 active; in the data active means activation above about 50%
Autofluor counter – compound fluorescence in toxin protease inhibitor counterscreen; compound autofluorescence counterscreen, microsphere flow cytometry; hits give high values; fluorescence intensity (no concentration beside the values); 3.1% of 360,000 active; AID 624483; in the data active means fluorescence intensity above about 16000; inconclusive means no clear call, values can overlap the other calls
BoNT-A LC inh2 – blocks Botulinum neurotoxin A light chain protease. multiplex microsphere protease substrate cleavage, flow cytometry. inhibition, % at 10 µM. 0.17% of 360,000 active. AID 588499; further: plate controls were buffer without enzyme for full effect and enzyme alone for no effect
* marks the source's active call; other numbers are inactive results; ? = inconclusive; . = no result given. Unless noted, no stated cut-off is given here; in the data, active means inhibition above about 30%; inconclusive means no clear call, values can overlap the other calls; inactive means below that.

SMILES	BoNT F protease	Anthrax LF inh2	MazF activator	Autofluor counter	BoNT-A LC inh2
Cc1ccc(CSCCNC(=O)/C=C/c2ccc(Cl)cc2)cc1	2.6	0.6	-6.6	21860*	1.9
Cc1ccc2[nH]cc(CCNC(=O)Nc3ccccc3)c2c1	-6.7	-0.5	4.4	21739*	-3.0
O=C(CCC(=O)OC(C(=O)c1ccccc1)c1ccccc1)Nc1ccccc1 (centres undefined)	-1.9	-1.3	2.8	21923*	-0.1
Cc1ccc(C(=O)C(OC(=O)COc2ccccc2C)c2ccccc2)cc1 (centres undefined)	-7.0	-6.0	-0.6	17155*	-1.3
Cc1cc(NC(=O)CSc2nnc(C3CC3)n2N)c([N+](=O)[O-])cc1C	-1.8	-6.9	4.6	4214	-1.2
CC1=CC(C)(C)Nc2ccc(OS(=O)(=O)c3ccc(C)cc3)cc21	4.2	-0.2	-0.7	17799*	5.3
FC(F)(F)c1cc(Oc2ccc(Cl)cc2)nc(-c2ccccn2)n1	-8.0	-2.0	-2.5	23289*	-3.3
COc1cc2c(C#N)c(N3CCc4ccccc4C3)nc(N)c2c(N)n1	-7.1	-0.3	62.2*	3674	3.2
CN(C)c1ccc(C(=O)/C=C/c2ccccc2)cc1	2.3	2.4	458.9*	1998	7.1
Cc1c(N=Cc2ccc(Br)s2)cccc1[N+](=O)[O-]	-2.2	0.0	-8.1	23875*	-0.2
Cc1cc2c(cc1C)N(C(=O)CSC1=NCCS1)C(C)(C)c1ssc(=S)c1-2	-5.5	-5.2	0.1	21080*	-1.7
CC(=O)c1cccc(N(CC(=O)Nc2ccccc2F)S(C)(=O)=O)c1	-9.2	-10.3	-15.8	3820	-2.5
C=CCC(C(=O)OC)(C(=O)OC)c1ccccc1[N+](=O)[O-]	0.5	-0.8	-0.7	4393	-0.5
O=C(COc1ccc2ccc(=O)oc2c1)Nc1ccc2c(c1)OCCO2	-10.7	2.1	13.6	21506*	-6.6
COC(=O)c1c(NC(=O)CC2SCC(C(=O)OC)NC2=O)sc2c1CCCC2 (centres undefined)	-4.6	-0.9	3.3	24791*	-3.0
Cc1c(Cl)cccc1NC(=O)C(=O)NNC(=O)c1ccccc1F	-13.7	4.4	5.7	4509	-1.3
O=C(/C=C/c1ccccc1)CC(O)(c1ccccc1)C(F)(F)C(F)F (centres undefined)	-5.0	6.1	9.4	5535	-0.9
O=C(Cc1nc(-c2ccc([N+](=O)[O-])cc2)cs1)Nc1ccccc1	0.9	-5.4	-4.2	21221*	2.5
O=c1c2ccccc2[nH]c2ccc(F)cc12	-5.5	-1.2	7.3	4010	-0.6
Cc1nnc(SCc2ccc(F)cc2Cl)s1	-2.1	0.1	7.8	19791*	-0.4
COCCN1C(=O)/C(=C/c2ccc(N3CCCC3)cc2C)SC1=S	27.8	57.6*	-22.1	18023*	100.0*
Cc1ccc(S(=O)(=O)CCC(=O)OCC(=O)N2CCN(S(=O)(=O)c3ccc(Cl)cc3)CC2)cc1	2.4	0.1	1.0	5689	2.3
O=C(CSc1ccc2c(c1)OCCO2)Nc1ccc(N2CCOCC2)cc1	-0.1	-2.0	12.3	4081	-0.4
O=c1oc2c(CN3CCOCC3)c(O)ccc2c2c1CCC2	-6.6	-0.3	6.6	20943*	-3.8
Cc1[nH]n(-c2ccccc2)c(=O)c1N=Nc1cccc([N+](=O)[O-])c1	42.0*	-7.7	-10.6	4038	-2.1
SMILES	BoNT F protease	Anthrax LF inh2	MazF activator	Autofluor counter	BoNT-A LC inh2
O=C(Nc1ccc(S(=O)(=O)NCc2ccco2)cc1)C1CCCCC1	-2.8	-0.7	6.6	4626	0.6
N#C/C(=C/c1ccc(Sc2nc3ccccc3[nH]2)o1)c1cccc(F)c1	-1.8	-1.5	2.1	23920*	-0.3
Clc1ccccc1OCCCCn1ccnc1	-8.3	-3.4	6.2	11053	-0.2
Cc1cccc(N2C(=O)NC(=O)/C(=C/c3cc4c(cc3[N+](=O)[O-])OCO4)C2=O)c1	-4.5	-8.0	536.7*	3135	-0.1
Cc1ccc(C(C)C)c(OCC(=O)NNC(=O)Cc2ccc(S(=O)(=O)N3CCOCC3)s2)c1	-3.8	3.4	-3.7	3848	0.5
Cc1cccc(NC(=O)c2cc(S(=O)(=O)NCc3ccco3)ccc2F)c1C	1.1	1.2	-3.3	23011*	2.0
COc1ccc(Cn2cnc3c([N+](=O)[O-])c(C)c(C)cc32)cc1	-4.3	-6.6	7.5	25028*	-2.6
Cc1cccc(OCCCC(=O)Nc2ccc(S(=O)(=O)Nc3nccs3)cc2)c1C	2.8	2.3	3.6	6511	-1.4
CCCCn1cnc2cc(NCc3cccc(OC)c3O)ccc21	-8.0	-4.9	-8.7	20423*	?
COc1cccc(CNc2nc3cc(C(C)=C(C)C)sc3c(=O)n2C)c1	-2.9	-2.3	.	3898	0.5
O=C(Nc1cccc(C(F)(F)F)c1)C1CCCN(S(=O)(=O)c2cnc[nH]2)C1 (centres undefined)	1.5	-2.6	-7.5	22065*	2.0
Cc1ccc(C(=O)Nc2ccc(N3CCOCC3)nc2)cc1	-2.9	-11.7	6.3	9361	0.0
Cc1cc(C(=O)NCCC2=CCCCC2)no1	-10.1	-7.6	9.6	25954*	-9.1
CC(Sc1nnc(NC2CC2)s1)C(=O)Nc1ccc(N2CCOCC2)cc1 (centres undefined)	0.3	-8.0	-1.4	4779	3.0
CCN(CC)CCCN1C(=O)C(O)=C(C(=O)c2sc(C)nc2C)C1c1ccco1 (centres undefined)	12.8	-2.7	6.8	19534*	10.2
Cc1nc2ccccc2c2oc(C(=O)N3CC(C)CC(C)C3)cc12 (centres undefined)	-4.8	-1.3	-6.2	5918	0.2
CC12CCC(=O)N1C(C(=O)NNC(=O)c1ccc(F)cc1)CS2 (centres undefined)	2.9	-3.4	-8.6	4299	-1.0
CCCN=C1N/C(=C\c2ccco2)C(=O)N1c1ccccc1	-3.7	-0.2	51.5*	2965	0.8
Cc1cccc(NC(=O)COC(=O)c2nn(-c3ccccc3C(F)(F)F)cc2O)c1C	-5.0	4.3	3.7	4055	-0.6
CCOCCCn1c(=S)[nH]c2cc(C(=O)N3CCOCC3)ccc2c1=O	-5.3	0.8	1.4	17022*	-2.0
CC1=CN2C(=N)/C(=C/c3ccco3)C(=O)N=C2S1	-6.7	3.8	-13.1	2543	-0.3
O=C(NCc1ccc(OC(F)(F)F)cc1)c1cccc2c1C(=O)c1ccc(N3CCCC3)cc1S2(=O)=O	5.5	3.7	-630.7	2925	3.0
CCN(CC)CCN1C(=O)c2oc3ccc(F)cc3c(=O)c2C1c1ccncc1 (centres undefined)	-9.5	-12.6	1.9	5086	-0.9
COc1cccc(C(=O)OCC(=O)N2CCc3ccccc3C2)c1	-4.4	0.8	12.0	4486	0.1
COc1ccc(S(=O)(=O)N2CCNC(=O)CC2)cc1	-0.5	-1.0	-7.5	5034	1.1
COc1cc(C(=O)Nc2cc(C)ccc2C)ccc1OCc1c(C)noc1C	0.3	1.8	5.5	3052	0.3

Screens as filed in PubChem BioAssay.
